Assay outcomes as filed in PubChem.
In the library only some 2.9% were active in any assay of this set; here they are far more common.
Mtb BioA inh: blocks M. tuberculosis BioA enzyme activity; purified M. tuberculosis BioA enzyme, plate reader; inhibition, % at 9.99 µM; 360,000 tested, 0.096% active; in the data active = inhibition above about 40%
GDH-TPI counter-1: GDH-TPI coupled enzyme inhibition counter-screen; 360,000 tested, 1.2% active; AID 588335; inhibition, % at 4.8 µM; GDH-TPI coupled enzyme counterscreen, NADH absorbance; in the data active = inhibition above about 30%;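 note: 0% = DMSO wells and 100% = wells lacking the enzyme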
Mtb FBA inh: Mtb fructose-bisphosphate aldolase inhibition | purified M. tuberculosis FBA, fluorescence read-out | inhibition, % at 1 µM | 360,000 tested, 2.3% active | AID 588726;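 note: 0% = vehicle and 100% = reference inhibitor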
Target sequence (P9WQA3 whole entry, looked up): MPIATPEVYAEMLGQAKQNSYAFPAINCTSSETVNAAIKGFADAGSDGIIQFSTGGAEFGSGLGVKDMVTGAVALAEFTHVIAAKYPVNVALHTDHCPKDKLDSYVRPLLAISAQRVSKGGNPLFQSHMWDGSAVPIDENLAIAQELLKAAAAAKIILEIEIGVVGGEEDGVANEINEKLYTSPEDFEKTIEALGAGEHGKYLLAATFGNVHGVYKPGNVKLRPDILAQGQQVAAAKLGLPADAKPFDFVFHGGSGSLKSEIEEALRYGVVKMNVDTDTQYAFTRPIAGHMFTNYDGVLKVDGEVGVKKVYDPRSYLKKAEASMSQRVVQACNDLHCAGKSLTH
Mtb hypoxia inh: reduces hypoxia-regulated biosensor signal in M. tuberculosis; 300,000 tested, 0.1% active; M. tuberculosis hypoxia-regulated fluorescent reporter, fluorescence; AID 1159583; fluorescence inhibition, % (concentration not given with the values); in the data active = fluorescence inhibition mostly above about 23%, no sharp cut-off; inactive = mostly below about 17%
FadD28 binding: M. tuberculosis FadD28 bisubstrate binding inhibition | inhibition, % at 12.5 µM | FadD28 bisubstrate probe binding, fluorescence polarization | 360,000 tested, 0.22% active; in the data active = inhibition above about 8.5%, passing the limit was not always enough
Mtb FBA inh conf: Mtb FBA inhibition, confirmed | purified M. tuberculosis FBA, fluorescence read-out | 5,600 tested, 78% active | inhibition, % at 1 µM | shares compounds with Mtb FBA inh;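 note: 0% = vehicle wells and 100% = reference inhibitor wells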
GDH-TPI counter-2: GDH-TPI inhibition counter-screen for FBA inhibitors | shares compounds with Mtb FBA inh | GDH-TPI coupled enzyme counterscreen, fluorescence | inhibition, % at 1 µM | 5,600 tested, 81% active | AID 652141; in the data active = inhibition above about 10%
Starred values were filed as active, the others as inactive. Cut-off read from the data, not from the text of the source, unless noted: active = inhibition above about 27%; inactive = the rest.

`CCOP(=O)(OCC)c1nc(-c2ccc(Cl)cc2)oc1NCc1ccccc1` gave GDH-TPI counter-1 14, Mtb FBA inh 79*, Mtb hypoxia inh -11, FadD28 binding -2, Mtb FBA inh conf 80* and GDH-TPI counter-2 102*.
Screening Cc1nn(C)c(Cl)c1C=NOC(=O)c1ccccc1 returned Mtb hypoxia inh 8.
Screening COc1ccc(-c2cc3ccccc3[nH]2)cc1 returned Mtb BioA inh -1, GDH-TPI counter-1 0, Mtb FBA inh 29*, Mtb hypoxia inh 15, FadD28 binding -2, Mtb FBA inh conf 74* and GDH-TPI counter-2 62*.
`CCOC(=O)N1CCC(NC(=O)c2ccc3c(c2)N(Cc2ccc(F)cc2)CCS3)CC1` gave Mtb BioA inh -2, GDH-TPI counter-1 5, Mtb FBA inh 71*, FadD28 binding 0, Mtb FBA inh conf 182* and GDH-TPI counter-2 151*.
Screening COc1cccc(NC(=O)c2cc3c(=O)n4ccccc4nc3n(CC(C)C)c2=N)c1 returned Mtb BioA inh -3, GDH-TPI counter-1 6, Mtb FBA inh 0, Mtb hypoxia inh 1 and FadD28 binding -1.
`CCC(C)C1NC(=O)C(CC(=O)O)NC(=O)c2cc([N+](=O)[O-])cc(I)c2NCCC(C(N)=O)NC1=O` (stereo not drawn) gave Mtb hypoxia inh 6.
CO[C@H]1CN(C)C(=O)c2cc(NC(=O)C3CC3)ccc2OC[C@@H](C)N(C(=O)CN(C)C)C[C@@H]1C was read as Mtb BioA inh -1.
CCCCc1cc(=O)oc2cc(C)cc(OCC(=O)N[C@@H](CSCc3ccccc3)C(=O)O)c12 was read as Mtb BioA inh 3, GDH-TPI counter-1 10, Mtb FBA inh 46*, FadD28 binding -2, Mtb FBA inh conf 128* and GDH-TPI counter-2 99*.
Screening CSc1ccc(/C=C/C(=O)OCC(=O)NC2CCS(=O)(=O)C2)cc1 (stereo not drawn) returned Mtb BioA inh -1, GDH-TPI counter-1 35*, Mtb FBA inh 64*, Mtb hypoxia inh 3, FadD28 binding 0, Mtb FBA inh conf 37* and GDH-TPI counter-2 24*.
CC1=C(C#N)C(/C=N/OCc2ccc(Cl)cc2)CC(=O)N1 (stereo not drawn) was read as GDH-TPI counter-1 6, Mtb FBA inh 35*, FadD28 binding -4, Mtb FBA inh conf 22 and GDH-TPI counter-2 17*.
COc1ccc(C2Nc3ccccc3C(=O)N2NC(C)=O)cc1OC (stereo not drawn) was read as GDH-TPI counter-1 -2, Mtb FBA inh 36*, Mtb hypoxia inh 7, FadD28 binding -5, Mtb FBA inh conf 36* and GDH-TPI counter-2 26*.
For COc1ccccc1-n1c(SC)nc2c(sc(=S)n2-c2ccccc2)c1=O the results were Mtb BioA inh -2, GDH-TPI counter-1 5, Mtb FBA inh 0, Mtb hypoxia inh 7 and FadD28 binding 1.
c1ccc(C2=NN(c3ccccc3)CC2)cc1 was read as Mtb BioA inh 1, GDH-TPI counter-1 25, Mtb FBA inh 49*, Mtb hypoxia inh 2, FadD28 binding 0, Mtb FBA inh conf -2 and GDH-TPI counter-2 -5.
Screening S=c1[nH]c(-c2ccccc2)cn1/N=C/c1ccncc1 returned Mtb BioA inh 1, GDH-TPI counter-1 4, Mtb FBA inh 35*, FadD28 binding 1, Mtb FBA inh conf 49* and GDH-TPI counter-2 42*.
Screening Cc1ccc2c(N)c(C)ccc2c1 returned Mtb BioA inh -2, GDH-TPI counter-1 13, Mtb FBA inh 49*, FadD28 binding 0, Mtb FBA inh conf -2 and GDH-TPI counter-2 -6.
COc1cc(NC(=O)CC(C)=NNC(=O)C(=O)NCCO)c(OC)cc1Cl was read as Mtb hypoxia inh -4.
Screening O=C(NN=Cc1cc(Cl)ccc1O)c1ccccc1Br returned Mtb hypoxia inh -3.
For CC[C@H]1C(c2ccc(F)cc2)=NN(c2ccccc2)[C@@H]1CO the results were Mtb BioA inh 2, GDH-TPI counter-1 14, Mtb FBA inh 30*, Mtb hypoxia inh -1, FadD28 binding 0, Mtb FBA inh conf 65* and GDH-TPI counter-2 63*.
